According to the supplement of paper PMC10849652:
Of roughly 8,800 targets only a part is listed; those with a hit were picked by preference. About 0.5% of all pairs of compound and target were hits. Values without a mark were called inactive.

Experiments:
Assay in all cases: log2 fold change, soluble protein after heating vs DMSO (PISA); higher = thermal stabilisation; K562 lysate, 10 uM; active = over 0.2 and 3.5 SD of the protein, either way, in both replicates (recomputed)
vemurafenib = compound: CCCS(=O)(=O)Nc1ccc(F)c(C(=O)c2c[nH]c3ncc(-c4ccc(Cl)cc4)cc23)c1F [vemurafenib]
Summary of the method: (§1)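 K562 pellets were dounce-homogenised in PBS pH 7.4 with 1 mM MgCl2, and the crude extract at 1 mg/mL protein was treated with 10 μM compound for 30 min. Aliquots were heated for 3 min across 48°C-58°C, pooled, and brought to 0.5% NP-40 at 4°C; soluble protein was the supernatant after 21,000xg for 90 min. Soluble protein was quantified by TMTpro 16plex LC-MS/MS with channel sums equalised, and reported as log2 fold change in thermal stability against DMSO controls, with values from duplicates.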

[1] = compound: CCCS(=O)(=O)Nc1ccc(F)c(C(=O)c2c[nH]c3ncc(Cl)cc23)c1F
Summary of the method: as §1

barasertib = compound: CCN(CCCOc1ccc2c(Nc3cc(CC(=O)Nc4cccc(F)c4)[nH]n3)ncnc2c1)CCOP(=O)(O)O [barasertib]
Summary of the method: as §1

[2] = compound: CC[C@@H]1C(=O)N(C)c2cnc(Nc3ccc(C(=O)NC4CCN(C)CC4)cc3OC)nc2N1C1CCCC1
Summary of the method: as §1

volasertib = compound: CC[C@@H]1C(=O)N(C)c2cnc(Nc3ccc(C(=O)N[C@H]4CC[C@H](N5CCN(CC6CC6)CC5)CC4)cc3OC)nc2N1C(C)C [volasertib]
Summary of the method: as §1

[3] = compound: CCn1c(C(=O)N(C2CC2)C2CC2)cc2c3c(ncn3C)c(Nc3cc(C)n(C)n3)nc21
Summary of the method: as §1

[4] = compound: CCn1cc(-c2ccnc3[nH]c(-c4cccc(CN(C)C)c4)cc23)c(-c2ccc(NC(=O)N(C)C)cc2)n1
Summary of the method: as §1

[5] = compound: CN1CCC(CNc2ccc3ncc(-c4cccc(OC(F)(F)F)c4)n3n2)CC1
Summary of the method: as §1

saracatinib = compound: CN1CCN(CCOc2cc(OC3CCOCC3)c3c(Nc4c(Cl)ccc5c4OCO5)ncnc3c2)CC1 [saracatinib]
Summary of the method: as §1

sotrastaurin = compound: CN1CCN(c2nc(C3=C(c4c[nH]c5ccccc45)C(=O)NC3=O)c3ccccc3n2)CC1 [sotrastaurin]
Summary of the method: as §1

alvocidib = compound: CN1CC[C@H](c2c(O)cc(O)c3c(=O)cc(-c4ccccc4Cl)oc23)[C@H](O)C1 [alvocidib]
Summary of the method: as §1

Tubastatin A = compound: CN1CCc2c(c3ccccc3n2Cc2ccc(C(=O)NO)cc2)C1 [Tubastatin A]
Summary of the method: as §1

[6] = compound: CNC(=O)C1=CC=CC=C1NC2=NC(=NC=C2Cl)NC3=C(C=C(C=C3)N4CCOCC4)OC
Summary of the method: as §1

defactinib = compound: CNC(=O)c1ccc(Nc2ncc(C(F)(F)F)c(NCc3nccnc3N(C)S(C)(=O)=O)n2)cc1 [defactinib]
Summary of the method: as §1

[7] = compound: CNc1nc(-c2ccc3c(N)n[nH]c3c2)cc(N2C[C@@H](C(=O)NC3CCCCC3)CC[C@H]2C)n1
Summary of the method: as §1

encorafenib = compound: COC(=O)N[C@@H](C)CNc1nccc(-c2cn(C(C)C)nc2-c2cc(Cl)cc(NS(C)(=O)=O)c2F)n1 [encorafenib]
Summary of the method: as §1

[8] = compound: COC(=O)[C@H](CCSC)NC(=O)C1=C(C=C(C=C1)NC[C@H](CS)N)C2=CC=CC=C2
Summary of the method: as §1

alisertib = compound: COc1cc(Nc2ncc3c(n2)-c2ccc(Cl)cc2C(c2c(F)cccc2OC)=NC3)ccc1C(=O)O [alisertib]
Summary of the method: as §1

[9] = compound: COc1cc2nc(-c3cc(F)ccc3O)nc(N[C@@H]3CNC[C@H]3C(C)(C)O)c2cc1OC
Summary of the method: as §1

gefitinib = compound: COc1cc2ncnc(Nc3ccc(F)c(Cl)c3)c2cc1OCCCN1CCOCC1 [gefitinib]
Summary of the method: as §1

UniProt Q9Y4R8, sequence (Q9Y4R8 whole entry, looked up): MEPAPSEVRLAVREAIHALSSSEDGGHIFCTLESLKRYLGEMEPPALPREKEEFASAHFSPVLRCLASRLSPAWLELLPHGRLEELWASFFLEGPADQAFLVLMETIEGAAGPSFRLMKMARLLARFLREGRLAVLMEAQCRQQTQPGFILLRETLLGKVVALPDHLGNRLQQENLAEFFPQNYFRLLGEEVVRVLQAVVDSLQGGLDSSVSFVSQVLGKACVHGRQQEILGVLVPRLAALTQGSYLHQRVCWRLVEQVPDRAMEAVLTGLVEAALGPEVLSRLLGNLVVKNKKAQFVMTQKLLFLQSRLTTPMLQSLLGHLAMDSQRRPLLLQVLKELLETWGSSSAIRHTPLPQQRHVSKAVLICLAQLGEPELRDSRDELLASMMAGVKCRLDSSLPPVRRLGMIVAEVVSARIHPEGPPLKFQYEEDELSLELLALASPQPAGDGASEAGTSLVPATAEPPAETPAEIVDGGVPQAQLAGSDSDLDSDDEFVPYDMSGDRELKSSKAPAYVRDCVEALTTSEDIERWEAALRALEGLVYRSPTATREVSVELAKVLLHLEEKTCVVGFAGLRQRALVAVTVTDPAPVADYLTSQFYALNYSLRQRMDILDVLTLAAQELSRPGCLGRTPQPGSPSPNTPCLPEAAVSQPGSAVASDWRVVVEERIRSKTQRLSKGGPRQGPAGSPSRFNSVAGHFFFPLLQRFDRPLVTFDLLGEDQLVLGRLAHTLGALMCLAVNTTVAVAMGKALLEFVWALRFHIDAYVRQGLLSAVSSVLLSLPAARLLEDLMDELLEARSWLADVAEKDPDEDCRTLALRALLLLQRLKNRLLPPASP
UniProt Q9H497, sequence (Q9H497 whole entry, looked up): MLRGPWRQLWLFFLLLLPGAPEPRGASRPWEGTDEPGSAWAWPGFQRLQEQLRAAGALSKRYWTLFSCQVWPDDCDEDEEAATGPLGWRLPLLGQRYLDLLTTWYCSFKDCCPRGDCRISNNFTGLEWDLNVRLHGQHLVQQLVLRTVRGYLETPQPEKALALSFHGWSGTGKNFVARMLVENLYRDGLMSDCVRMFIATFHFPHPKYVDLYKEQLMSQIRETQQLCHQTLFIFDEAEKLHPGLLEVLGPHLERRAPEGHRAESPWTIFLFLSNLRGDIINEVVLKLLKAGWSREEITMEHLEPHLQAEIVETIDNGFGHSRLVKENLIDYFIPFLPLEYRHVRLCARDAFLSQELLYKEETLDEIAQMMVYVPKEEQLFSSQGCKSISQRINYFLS
UniProt Q5R3I4, sequence (Q5R3I4 whole entry, looked up): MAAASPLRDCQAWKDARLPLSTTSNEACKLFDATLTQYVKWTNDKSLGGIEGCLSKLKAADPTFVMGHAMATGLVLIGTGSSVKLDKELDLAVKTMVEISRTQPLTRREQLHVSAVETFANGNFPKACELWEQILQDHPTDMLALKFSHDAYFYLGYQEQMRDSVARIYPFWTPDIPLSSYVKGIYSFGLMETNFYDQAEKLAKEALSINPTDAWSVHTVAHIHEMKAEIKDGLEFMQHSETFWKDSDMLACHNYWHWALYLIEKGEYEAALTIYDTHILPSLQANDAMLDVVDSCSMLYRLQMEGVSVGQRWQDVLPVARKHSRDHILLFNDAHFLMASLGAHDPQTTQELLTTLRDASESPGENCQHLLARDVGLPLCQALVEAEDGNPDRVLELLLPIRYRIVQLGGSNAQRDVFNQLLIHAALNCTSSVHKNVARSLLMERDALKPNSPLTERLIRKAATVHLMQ
UniProt P36406, sequence (P36406 whole entry, looked up): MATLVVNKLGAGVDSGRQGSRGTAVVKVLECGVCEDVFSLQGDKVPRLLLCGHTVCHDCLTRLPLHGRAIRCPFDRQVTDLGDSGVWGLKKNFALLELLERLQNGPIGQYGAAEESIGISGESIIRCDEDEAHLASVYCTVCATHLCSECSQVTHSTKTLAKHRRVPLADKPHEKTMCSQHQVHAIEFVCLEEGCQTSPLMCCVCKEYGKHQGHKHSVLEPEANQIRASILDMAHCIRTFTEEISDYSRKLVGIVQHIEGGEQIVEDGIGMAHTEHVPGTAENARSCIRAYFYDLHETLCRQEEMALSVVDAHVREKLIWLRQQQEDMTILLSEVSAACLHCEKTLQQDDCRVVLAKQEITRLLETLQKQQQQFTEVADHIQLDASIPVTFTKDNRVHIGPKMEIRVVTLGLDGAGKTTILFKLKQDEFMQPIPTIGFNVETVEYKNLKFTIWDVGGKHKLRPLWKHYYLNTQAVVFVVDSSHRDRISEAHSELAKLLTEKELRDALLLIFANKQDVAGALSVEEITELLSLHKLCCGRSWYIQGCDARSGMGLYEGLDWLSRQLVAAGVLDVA
UniProt Q5JUR7, sequence (Q5JUR7 whole entry, looked up): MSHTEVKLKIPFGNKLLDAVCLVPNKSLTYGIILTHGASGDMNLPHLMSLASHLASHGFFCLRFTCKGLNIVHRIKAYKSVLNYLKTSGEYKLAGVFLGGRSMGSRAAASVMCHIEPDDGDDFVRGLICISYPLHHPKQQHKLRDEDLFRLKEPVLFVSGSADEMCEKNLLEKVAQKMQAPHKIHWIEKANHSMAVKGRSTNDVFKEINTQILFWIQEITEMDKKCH
UniProt Q13769, sequence (Q13769 whole entry, looked up): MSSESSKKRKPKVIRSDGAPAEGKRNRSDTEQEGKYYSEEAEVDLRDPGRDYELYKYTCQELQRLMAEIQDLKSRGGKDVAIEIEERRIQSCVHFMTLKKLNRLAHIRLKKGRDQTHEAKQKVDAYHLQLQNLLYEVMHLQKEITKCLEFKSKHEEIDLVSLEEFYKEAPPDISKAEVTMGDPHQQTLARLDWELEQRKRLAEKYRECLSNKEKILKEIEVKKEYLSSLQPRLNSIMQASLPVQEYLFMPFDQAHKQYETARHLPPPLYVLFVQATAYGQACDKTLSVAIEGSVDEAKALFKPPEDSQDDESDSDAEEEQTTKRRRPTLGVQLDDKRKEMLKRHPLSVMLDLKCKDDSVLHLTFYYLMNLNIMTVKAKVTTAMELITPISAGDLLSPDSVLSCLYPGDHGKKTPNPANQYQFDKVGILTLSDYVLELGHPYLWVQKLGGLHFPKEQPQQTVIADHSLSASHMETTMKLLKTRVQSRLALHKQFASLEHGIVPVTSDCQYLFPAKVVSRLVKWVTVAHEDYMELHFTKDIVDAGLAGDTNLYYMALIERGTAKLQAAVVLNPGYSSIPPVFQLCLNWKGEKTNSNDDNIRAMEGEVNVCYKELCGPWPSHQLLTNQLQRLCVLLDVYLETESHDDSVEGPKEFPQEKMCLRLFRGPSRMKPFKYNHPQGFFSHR
UniProt Q9H7E2, sequence (Q9H7E2 whole entry, looked up): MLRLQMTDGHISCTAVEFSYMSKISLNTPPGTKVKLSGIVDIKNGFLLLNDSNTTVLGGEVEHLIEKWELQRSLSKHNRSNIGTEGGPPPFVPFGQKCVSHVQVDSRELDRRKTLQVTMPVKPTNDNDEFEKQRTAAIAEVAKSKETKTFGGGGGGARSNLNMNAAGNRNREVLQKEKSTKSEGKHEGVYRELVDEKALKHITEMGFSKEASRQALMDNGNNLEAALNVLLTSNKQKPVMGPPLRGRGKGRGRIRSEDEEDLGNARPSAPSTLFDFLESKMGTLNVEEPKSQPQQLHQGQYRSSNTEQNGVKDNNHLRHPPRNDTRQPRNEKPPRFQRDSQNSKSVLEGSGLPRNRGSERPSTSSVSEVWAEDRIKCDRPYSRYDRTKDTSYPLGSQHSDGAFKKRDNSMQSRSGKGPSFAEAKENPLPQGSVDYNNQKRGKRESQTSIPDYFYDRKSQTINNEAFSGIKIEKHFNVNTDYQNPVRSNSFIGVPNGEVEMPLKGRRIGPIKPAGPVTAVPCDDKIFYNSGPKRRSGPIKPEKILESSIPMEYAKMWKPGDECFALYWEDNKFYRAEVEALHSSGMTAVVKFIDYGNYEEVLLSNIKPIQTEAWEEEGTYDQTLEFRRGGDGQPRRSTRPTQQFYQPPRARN
UniProt O95857, sequence (O95857 whole entry, looked up): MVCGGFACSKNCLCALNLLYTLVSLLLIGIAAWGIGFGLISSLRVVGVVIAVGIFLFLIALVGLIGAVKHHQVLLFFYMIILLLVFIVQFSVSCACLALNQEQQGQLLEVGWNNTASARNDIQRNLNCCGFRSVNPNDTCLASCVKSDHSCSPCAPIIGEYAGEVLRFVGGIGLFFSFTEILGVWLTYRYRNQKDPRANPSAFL
UniProt O60704, sequence (O60704 whole entry, looked up): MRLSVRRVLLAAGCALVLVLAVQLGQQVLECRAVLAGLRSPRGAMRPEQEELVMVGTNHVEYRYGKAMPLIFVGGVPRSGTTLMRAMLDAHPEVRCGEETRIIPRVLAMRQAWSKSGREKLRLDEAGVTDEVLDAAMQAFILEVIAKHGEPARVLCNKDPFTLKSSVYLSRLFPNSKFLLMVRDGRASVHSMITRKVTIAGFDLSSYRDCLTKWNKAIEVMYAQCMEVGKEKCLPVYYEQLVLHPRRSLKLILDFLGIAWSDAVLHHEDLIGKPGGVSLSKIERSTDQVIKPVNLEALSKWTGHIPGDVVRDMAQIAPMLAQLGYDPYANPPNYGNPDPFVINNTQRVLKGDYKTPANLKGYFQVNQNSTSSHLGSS
UniProt P07437, sequence (P07437 whole entry, looked up): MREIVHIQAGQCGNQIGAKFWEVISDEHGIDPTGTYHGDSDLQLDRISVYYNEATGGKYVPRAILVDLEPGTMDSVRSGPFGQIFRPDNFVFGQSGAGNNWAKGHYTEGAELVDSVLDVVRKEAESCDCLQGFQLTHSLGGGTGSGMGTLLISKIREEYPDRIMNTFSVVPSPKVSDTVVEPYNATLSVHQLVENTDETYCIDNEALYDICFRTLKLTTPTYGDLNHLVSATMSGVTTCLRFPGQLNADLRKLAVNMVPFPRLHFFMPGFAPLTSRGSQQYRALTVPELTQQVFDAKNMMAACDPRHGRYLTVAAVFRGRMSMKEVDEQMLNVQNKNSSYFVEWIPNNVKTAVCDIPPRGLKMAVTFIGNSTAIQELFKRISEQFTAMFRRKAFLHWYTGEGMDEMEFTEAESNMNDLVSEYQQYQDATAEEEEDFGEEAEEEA

Row | Target | log2 fold change (vemurafenib) | log2 fold change [1] | log2 fold change (barasertib) | log2 fold change [2] | log2 fold change (volasertib) | log2 fold change [3] | log2 fold change [4] | log2 fold change [5] | log2 fold change (saracatinib) | log2 fold change (sotrastaurin) | log2 fold change (alvocidib) | log2 fold change (Tubastatin A) | log2 fold change [6] | log2 fold change (defactinib) | log2 fold change [7] | log2 fold change (encorafenib) | log2 fold change [8] | log2 fold change (alisertib) | log2 fold change [9] | log2 fold change (gefitinib)
1 | TELO2 (UniProt Q9Y4R8) | 0.063 | 0 | 0.088 | -0.073 | -0.071 | 0.048 | -0.017 | -0.043 | 0 | 0.037 | -0.01 | -0.164 | 0.035 | -0.008 | -0.036 | 0.003 | 0.139 | 0.008 | -0.009 | 0.011
2 | TEX30 (UniProt Q5JUR7) | 0.008 | 0.033 | 0.109 | -0.077 | -0.051 | 0.005 | -0.301 | 0.088 | -0.011 | -0.023 | -0.021 | -0.066 | 0.066 | -0.097 | 0.07 | 0.047 | 0.007 | 0.101 | 0.041 | 0.058
3 | TPST2 (UniProt O60704) | 0.053 | 0.009 | 0.097 | 0.075 | -0.024 | -0.011 | -0.851 (active) | 0.188 | 0.011 | 0.065 | -0.107 | 0.059 | 0.041 | -0.038 | -0.02 | 0.03 | -0.049 | 0.478 | 0.025 | 0.072
4 | TTC5 (UniProt Q8N0Z6) | 0.016 | 0.017 | -0.014 | -0.03 | -0.014 | 0.018 | -0.111 | 0.054 | 0.005 | 0.007 | -0.006 | -0.092 | -0.017 | -0.017 | -0.02 | -0.021 | 0.057 | -0.036 | -0.01 | 0.091
5 | TRIP13 (UniProt Q15645) | -0.036 | 0 | 0.033 | -0.083 | -0.089 | 0.034 | 0.003 | -0.019 | 0.008 | 0.05 | 0.018 | -0.159 | 0.014 | 0.07 | -0.049 | 0.03 | 0.114 | 0 | 0.014 | -0.036
6 | TUBB (UniProt P07437) | 0.018 | 0.003 | -0.051 | -0.02 | -0.063 | -0.017 | -0.041 | 0.004 | 0.029 | 0.017 | 0.01 | -0.035 | -0.001 | 0.007 | 0.007 | -0.013 | 0.081 | 0.014 | -0.012 | -0.031
7 | TDRD3 isoform 3 (UniProt Q9H7E2) | 0.012 | -0.01 | -0.043 | 0.041 | -0.054 | 0.137 | 0.164 | -0.078 | -0.094 | 0.014 | 0.043 | -0.08 | 0.025 | 0.033 | 0.097 | -0.006 | -0.029 | -0.084 | -0.042 | 0.297
8 | TOR3A (UniProt Q9H497) | -0.001 | -0.11 | -0.031 | -0.013 | -0.05 | -0.006 | -0.123 | 0.057 | 0.014 | 0.03 | 0.01 | -0.016 | 0.004 | 0.01 | 0.019 | 0.006 | -0.006 | 0.032 | -0.367 | 0.018
9 | TRIM23 (UniProt P36406) | 0.077 | -0.038 | 0.119 | 0.115 | -0.03 | 0.316 | -0.28 | 0.073 | 0.096 | 0.01 | -0.071 | 0.023 | 0.017 | -0.008 | 0.354 | -0.063 | 0.06 | -0.014 | 0.154 | 0.057
10 | TNPO3 (UniProt Q9Y5L0) | 0.024 | 0.003 | 0.019 | 0.009 | -0.008 | 0.008 | 0.005 | 0.023 | -0.001 | -0.004 | 0.003 | -0.04 | 0 | -0.007 | -0.007 | 0 | -0.108 | -0.001 | 0.023 | -0.018
11 | THOC5 (UniProt Q13769) | 0.005 | 0.013 | -0.023 | -0.031 | -0.008 | 0.008 | 0.02 | -0.008 | 0.024 | 0.013 | -0.027 | -0.025 | -0.021 | -0.008 | -0.016 | 0.005 | 0.062 | 0.059 | 0.006 | -0.018
12 | TTC38 (UniProt Q5R3I4) | 0.035 | 0.03 | 0.102 | 0.004 | -0.001 | -0.047 | 0.189 | -0.181 | -0.026 | -0.027 | 0.121 | -0.013 | 0.004 | 0.001 | 0.034 | -0.045 | 0.013 | -0.046 | -0.018 | -0.069
13 | TRIP12 isoform 2 (UniProt Q14669) | 0.014 | 0.068 | 0.038 | -0.001 | -0.028 | 0.091 | -0.031 | 0.036 | -0.007 | 0.013 | 0.018 | -0.035 | 0.002 | 0.045 | -0.17 | 0.049 | -0.018 | 0.019 | -0.122 | 0.005
14 | TTI1 (UniProt O43156) | 0.006 | -0.012 | 0.055 | -0.093 | -0.026 | 0.006 | -0.074 | 0.019 | -0.003 | 0.006 | 0 | -0.163 | 0.015 | 0.022 | -0.035 | 0.022 | 0.026 | -0.013 | -0.011 | -0.016
15 | TRMT12 (UniProt Q53H54) | 0.059 | -0.009 | 0.068 | -0.17 | -0.052 | 0.047 | -0.303 | 0.281 | -0.021 | -0.047 | -0.022 | -0.106 | -0.113 | -0.058 | 0.007 | 0.041 | 0.088 | -0.031 | 0.018 | 0.123
16 | TSPAN13 (UniProt O95857) | -0.032 | -0.03 | -0.033 | 0.177 | 0.032 | 0.046 | 0.114 | 0.059 | 0.134 | -0.154 | -0.26 | 0.046 | -0.042 | 0.017 | 0.299 | -0.007 | 0.049 | 0.003 | 0.043 | -0.003
